Laboratory results taken from PubChem BioAssay (NCI).
Compounds without any hit were thinned out: in the full panel of roughly 83,000, 20% have a hit.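 Activity criterion: percent growth below 10, measured after cells in 96-well plates were exposed to a single compound concentration for 48 hours.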 Active and inactive are the calls of the source.

What was measured:
Test in all cases: NCI-60 one-dose screen, 48 h (100 = growth as untreated, 0 = no growth, -100 = all killed)
Conditions in all cases: 10 µM
SK-MEL-2 melanoma = tested on: SK-MEL-2 melanoma
EKVX NSCLC = tested on: EKVX NSCLC
SN12C renal = tested on: SN12C renal
UO-31 renal = tested on: UO-31 renal
ACHN renal = tested on: ACHN renal
CAKI-1 renal = tested on: CAKI-1 renal
A498 renal = tested on: A498 renal
CCRF-CEM leukemia = tested on: CCRF-CEM leukemia
MOLT-4 leukemia = tested on: MOLT-4 leukemia
SR leukemia = tested on: SR leukemia
RPMI-8226 leukemia = tested on: RPMI-8226 leukemia
OVCAR-8 ovarian = tested on: OVCAR-8 ovarian
OVCAR-4 ovarian = tested on: OVCAR-4 ovarian
SK-OV-3 ovarian = tested on: SK-OV-3 ovarian
IGROV1 ovarian = tested on: IGROV1 ovarian
OVCAR-3 ovarian = tested on: OVCAR-3 ovarian
HS 578T breast = tested on: HS 578T breast
NCI/ADR-RES ovarian = tested on: NCI/ADR-RES ovarian
OVCAR-5 ovarian = tested on: OVCAR-5 ovarian

Measured: growth

C/C(=N\O)c1ccc(NC(=O)CSc2nnc(-c3ccccc3)n2-c2ccccc2)cc1
inactive: SK-MEL-2 melanoma 118% | EKVX NSCLC 91.9% | SN12C renal 72.4% | UO-31 renal 76.2% | ACHN renal 63.7% | CAKI-1 renal 85.6% | A498 renal 92.7% | CCRF-CEM leukemia 92% | MOLT-4 leukemia 95.2% | SR leukemia 106% | RPMI-8226 leukemia 91.2% | OVCAR-8 ovarian 84.7% | OVCAR-4 ovarian 87.3% | SK-OV-3 ovarian 39.3% | IGROV1 ovarian 76.7% | OVCAR-3 ovarian 81.4% | HS 578T breast 62.5% | NCI/ADR-RES ovarian 90.8%

COc1ccc(C(=O)c2cc3c(OC)c(OC)c(OC)cc3[nH]2)cc1
active: SR leukemia -47.8%
inactive: SK-MEL-2 melanoma 43.7% | EKVX NSCLC 98.4% | SN12C renal 75.1% | UO-31 renal 56% | ACHN renal 79.4% | CAKI-1 renal 128% | A498 renal 59.9% | CCRF-CEM leukemia 42.8% | MOLT-4 leukemia 50.2% | RPMI-8226 leukemia 31.4% | OVCAR-8 ovarian 62.8% | OVCAR-5 ovarian 68.4% | OVCAR-4 ovarian 62.7% | SK-OV-3 ovarian 86.4% | IGROV1 ovarian 35% | OVCAR-3 ovarian 45.1% | NCI/ADR-RES ovarian 18.6%

O=C1CC(=O)N(C(=O)c2nn(-c3ccc(Cl)cc3)cc2O)N1
inactive: SK-MEL-2 melanoma 53% | EKVX NSCLC 29.6% | SN12C renal 45.1% | UO-31 renal 25.6% | ACHN renal 38.3% | A498 renal 113% | MOLT-4 leukemia 16.6% | OVCAR-8 ovarian 30.1% | OVCAR-5 ovarian 65.2% | OVCAR-4 ovarian 34.1% | SK-OV-3 ovarian 40.7% | IGROV1 ovarian 34.4% | NCI/ADR-RES ovarian 33.6%
active: CAKI-1 renal -7.19% | CCRF-CEM leukemia 5.93% | SR leukemia -31.9% | RPMI-8226 leukemia -8% | OVCAR-3 ovarian -4.11%

CSc1nc2c(c(=O)n1C)CN(Cc1ccccc1)C(=O)CN2
active: SR leukemia -9.52%
inactive: SK-MEL-2 melanoma 86.3% | EKVX NSCLC 86% | SN12C renal 97.7% | UO-31 renal 78.3% | ACHN renal 96.4% | CAKI-1 renal 88.6% | A498 renal 92.4% | CCRF-CEM leukemia 80.7% | MOLT-4 leukemia 92.5% | RPMI-8226 leukemia 109% | OVCAR-8 ovarian 106% | OVCAR-5 ovarian 94.4% | OVCAR-4 ovarian 91% | SK-OV-3 ovarian 99% | IGROV1 ovarian 97.6% | OVCAR-3 ovarian 98.6% | HS 578T breast 101% | NCI/ADR-RES ovarian 85.5%

COc1ccc(/C=C2\CCCC3=C2NC(N)=NC3c2ccc(OC)cc2)cc1 (stereo not given)
inactive: SK-MEL-2 melanoma 98.2% | EKVX NSCLC 92.1% | SN12C renal 86.7% | UO-31 renal 72.8% | ACHN renal 98.3% | CAKI-1 renal 90.1% | A498 renal 84.5% | CCRF-CEM leukemia 87.6% | MOLT-4 leukemia 84.2% | SR leukemia 81.9% | RPMI-8226 leukemia 57.7% | OVCAR-8 ovarian 95.8% | OVCAR-5 ovarian 103% | OVCAR-4 ovarian 72.8% | SK-OV-3 ovarian 78.3% | IGROV1 ovarian 99.7% | HS 578T breast 112% | NCI/ADR-RES ovarian 90.8%

COc1cc2cc(Oc3ccc(NC(=O)Nc4cccc(C(F)(F)F)c4)cc3)c(C)nc2cc1OC
inactive: EKVX NSCLC 15.4% | SN12C renal 17.2% | UO-31 renal 11.3% | ACHN renal 11.2% | A498 renal 21.7% | OVCAR-5 ovarian 27.8% | OVCAR-4 ovarian 31.7% | HS 578T breast 22.5%
active: SK-MEL-2 melanoma -35.8% | CAKI-1 renal 9.13% | MOLT-4 leukemia 0.812% | SR leukemia -6.62% | RPMI-8226 leukemia -5.94% | OVCAR-8 ovarian 8.32% | SK-OV-3 ovarian 3.35% | IGROV1 ovarian 8.77% | OVCAR-3 ovarian -0.54% | NCI/ADR-RES ovarian 6.98%

CN(C)CCOc1ccc(-c2nc3sccn3c2-c2ccnc(S(C)(=O)=O)n2)cc1
inactive: SK-MEL-2 melanoma 111% | EKVX NSCLC 102% | SN12C renal 101% | UO-31 renal 97.1% | ACHN renal 106% | CAKI-1 renal 98.8% | A498 renal 96.3% | CCRF-CEM leukemia 91% | MOLT-4 leukemia 109% | SR leukemia 109% | RPMI-8226 leukemia 89.6% | OVCAR-8 ovarian 106% | OVCAR-4 ovarian 95.9% | SK-OV-3 ovarian 88.6% | IGROV1 ovarian 115% | OVCAR-3 ovarian 115% | HS 578T breast 101% | NCI/ADR-RES ovarian 102%

CS(=O)(=O)c1nccc(-c2c(-c3cccc(OCCN4CCOCC4)c3)nc3sccn23)n1
inactive: SK-MEL-2 melanoma 102% | EKVX NSCLC 101% | SN12C renal 96.8% | UO-31 renal 68.5% | ACHN renal 90.9% | CAKI-1 renal 85.3% | A498 renal 59.2% | MOLT-4 leukemia 93.9% | SR leukemia 78.3% | RPMI-8226 leukemia 47.8% | OVCAR-8 ovarian 92.1% | OVCAR-5 ovarian 96.6% | OVCAR-4 ovarian 76.8% | SK-OV-3 ovarian 84.9% | IGROV1 ovarian 80.2% | OVCAR-3 ovarian 94.8% | HS 578T breast 88.7%

COc1cc2cc(Oc3ccc(NC(=O)Nc4ccc(C(F)(F)F)cc4)cc3)c(C)nc2cc1OC
inactive: SK-MEL-2 melanoma 76.7% | EKVX NSCLC 75.7% | SN12C renal 72.2% | UO-31 renal 87.6% | ACHN renal 56.1% | CAKI-1 renal 70.4% | A498 renal 90.5% | MOLT-4 leukemia 61.9% | SR leukemia 59.6% | RPMI-8226 leukemia 52.7% | OVCAR-8 ovarian 37.8% | OVCAR-5 ovarian 92.9% | OVCAR-4 ovarian 49% | SK-OV-3 ovarian 38.8% | IGROV1 ovarian 71.9% | OVCAR-3 ovarian 67% | HS 578T breast 70.9% | NCI/ADR-RES ovarian 64.1%

CS(=O)(=O)c1nccc(-c2c(-c3cccc(OCc4ccccc4)c3)nc3sccn23)n1
inactive: SK-MEL-2 melanoma 103% | EKVX NSCLC 92.5% | SN12C renal 76.2% | ACHN renal 95.9% | CAKI-1 renal 44.2% | A498 renal 72.5% | CCRF-CEM leukemia 52.5% | MOLT-4 leukemia 26.5% | SR leukemia 37.9% | RPMI-8226 leukemia 81.6% | OVCAR-8 ovarian 92.7% | OVCAR-5 ovarian 89.2% | OVCAR-4 ovarian 73.8% | SK-OV-3 ovarian 72.8% | IGROV1 ovarian 58.4% | HS 578T breast 79.1% | NCI/ADR-RES ovarian 90.7%
active: UO-31 renal 3.7%

CS(=O)(=O)c1nccc(-c2c(-c3cccc(OCc4ccc(F)cc4)c3)nc3sccn23)n1
inactive: SK-MEL-2 melanoma 96% | EKVX NSCLC 97.2% | SN12C renal 77.7% | ACHN renal 94.9% | CAKI-1 renal 34.4% | A498 renal 77.3% | CCRF-CEM leukemia 50% | MOLT-4 leukemia 24.2% | SR leukemia 38.6% | RPMI-8226 leukemia 71.7% | OVCAR-8 ovarian 86.3% | OVCAR-5 ovarian 102% | OVCAR-4 ovarian 65.1% | SK-OV-3 ovarian 60.7% | IGROV1 ovarian 49.7% | OVCAR-3 ovarian 88.3% | HS 578T breast 73.4% | NCI/ADR-RES ovarian 89.4%
active: UO-31 renal -24.1%

COc1cc2c(Nc3ccc(S(N)(=O)=O)cc3)ncnc2c(OC)c1OC
inactive: SK-MEL-2 melanoma 92.4% | EKVX NSCLC 100% | SN12C renal 93.5% | UO-31 renal 67.3% | ACHN renal 99.4% | CAKI-1 renal 92% | A498 renal 103% | CCRF-CEM leukemia 92.5% | MOLT-4 leukemia 97.3% | SR leukemia 99.9% | RPMI-8226 leukemia 99.1% | OVCAR-8 ovarian 106% | OVCAR-5 ovarian 105% | OVCAR-4 ovarian 102% | SK-OV-3 ovarian 75.5% | IGROV1 ovarian 96.1% | OVCAR-3 ovarian 90.4% | NCI/ADR-RES ovarian 96.5%

COc1nc2c(c(=O)n1C)CN(c1ccccc1)C(=O)C(C)N2 (stereo not given)
inactive: SK-MEL-2 melanoma 90.8% | EKVX NSCLC 96.4% | SN12C renal 92% | UO-31 renal 78.7% | ACHN renal 93.9% | CAKI-1 renal 100% | A498 renal 115% | CCRF-CEM leukemia 97.2% | MOLT-4 leukemia 93.7% | SR leukemia 93.6% | RPMI-8226 leukemia 96% | OVCAR-8 ovarian 93.4% | OVCAR-5 ovarian 93.2% | OVCAR-4 ovarian 91.9% | SK-OV-3 ovarian 107% | IGROV1 ovarian 106% | OVCAR-3 ovarian 112% | HS 578T breast 105% | NCI/ADR-RES ovarian 91%

N#Cc1cnn(C(=O)c2nn(-c3ccc(Cl)cc3)cc2O)c1N
inactive: SN12C renal 26.5% | ACHN renal 11.4% | A498 renal 48.6% | OVCAR-8 ovarian 10.1% | OVCAR-5 ovarian 30.6% | OVCAR-4 ovarian 18.8% | IGROV1 ovarian 12.5% | HS 578T breast 75.9%
active: SK-MEL-2 melanoma 1.93% | EKVX NSCLC 1.5% | UO-31 renal -3.61% | CAKI-1 renal -34.4% | CCRF-CEM leukemia -10.1% | MOLT-4 leukemia -14.4% | SR leukemia -35.5% | RPMI-8226 leukemia -37% | SK-OV-3 ovarian 8.44% | NCI/ADR-RES ovarian 3.25%

COc1cc2cc(Oc3ccc(NC(=O)c4ccc(Cl)c(C(F)(F)F)c4)cc3)c(C)nc2cc1OC
active: RPMI-8226 leukemia 9.15% | OVCAR-3 ovarian 0%
inactive: SK-MEL-2 melanoma 31.2% | EKVX NSCLC 18.8% | SN12C renal 24.1% | UO-31 renal 18.3% | ACHN renal 26.6% | CAKI-1 renal 21.6% | A498 renal 24.3% | CCRF-CEM leukemia 19.9% | MOLT-4 leukemia 18% | SR leukemia 37.1% | OVCAR-8 ovarian 27.7% | OVCAR-4 ovarian 42.4% | SK-OV-3 ovarian 27.7% | IGROV1 ovarian 20.6% | HS 578T breast 41.6% | NCI/ADR-RES ovarian 14.1%

COc1ccc(-c2n[nH]nc2-c2cc(OC)c(OC)c(OC)c2)cc1
active: A498 renal -12.9% | CCRF-CEM leukemia 9.31% | MOLT-4 leukemia 6.91% | SR leukemia 7.33% | RPMI-8226 leukemia 4.71% | IGROV1 ovarian 4.66% | OVCAR-3 ovarian -33.3% | NCI/ADR-RES ovarian -28.8%
inactive: SK-MEL-2 melanoma 21.2% | EKVX NSCLC 54.4% | SN12C renal 25% | UO-31 renal 44.3% | ACHN renal 41.2% | CAKI-1 renal 27.6% | OVCAR-8 ovarian 21.8% | OVCAR-5 ovarian 43.3% | OVCAR-4 ovarian 35.4% | SK-OV-3 ovarian 48.6% | HS 578T breast 12.2%

COc1ccc(N(C)c2ncnc3occ(C)c23)cc1
active: SK-MEL-2 melanoma -4.77% | CAKI-1 renal -6.13% | CCRF-CEM leukemia -20.9% | MOLT-4 leukemia -1.42% | SR leukemia -36.1% | RPMI-8226 leukemia -36.1% | OVCAR-8 ovarian -21.9% | IGROV1 ovarian -11.1% | OVCAR-3 ovarian -39.9% | NCI/ADR-RES ovarian -16.2%
inactive: EKVX NSCLC 42.1% | SN12C renal 34% | UO-31 renal 26.5% | ACHN renal 29% | A498 renal 68.7% | OVCAR-5 ovarian 28.1% | OVCAR-4 ovarian 40.2% | SK-OV-3 ovarian 19.9% | HS 578T breast 110%
